Measured values taken from PubChem BioAssay.
Calls of active or inactive are those of the source. Unless noted, the rule behind the calls is not given here.

Key:
[1] = anti-His antibody binders, primary screen, artefact control for SMM control protein annotation, biochemical, small-molecule microarray, 635 nm fluorescence (AID 1128); settings: anti-His Alexa647 antibody binding, higher = more signal;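 note: score merges feature fluorescence with signal-to-noise for each printed compound spot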
[2] = test system: Human papillomavirus type 1a E7 protein (residues 1-88); test: HPV1a E7 small-molecule binders, primary screen, biochemical, small-molecule microarray, residues 1-88, 635 nm (AID 1129); settings: small-molecule microarray binding, fluorescence 635 nm; higher = more signal
[3] = biological target: Focal adhesion kinase 1 (Homo sapiens) (UniProt Q05397); test: small-molecule microarray binders of FAK, primary screen, biochemical, 635/667 nm fluorescence, BSA, DTT (AID 1130); settings: PTK2 binding, 635 nm fluorescence, higher = more signal;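 note: composite of spot emission at 667 nm and signal to noise over triplicate slides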
Sequence of Focal adhesion kinase 1 (Homo sapiens) (Q05397 whole entry, looked up): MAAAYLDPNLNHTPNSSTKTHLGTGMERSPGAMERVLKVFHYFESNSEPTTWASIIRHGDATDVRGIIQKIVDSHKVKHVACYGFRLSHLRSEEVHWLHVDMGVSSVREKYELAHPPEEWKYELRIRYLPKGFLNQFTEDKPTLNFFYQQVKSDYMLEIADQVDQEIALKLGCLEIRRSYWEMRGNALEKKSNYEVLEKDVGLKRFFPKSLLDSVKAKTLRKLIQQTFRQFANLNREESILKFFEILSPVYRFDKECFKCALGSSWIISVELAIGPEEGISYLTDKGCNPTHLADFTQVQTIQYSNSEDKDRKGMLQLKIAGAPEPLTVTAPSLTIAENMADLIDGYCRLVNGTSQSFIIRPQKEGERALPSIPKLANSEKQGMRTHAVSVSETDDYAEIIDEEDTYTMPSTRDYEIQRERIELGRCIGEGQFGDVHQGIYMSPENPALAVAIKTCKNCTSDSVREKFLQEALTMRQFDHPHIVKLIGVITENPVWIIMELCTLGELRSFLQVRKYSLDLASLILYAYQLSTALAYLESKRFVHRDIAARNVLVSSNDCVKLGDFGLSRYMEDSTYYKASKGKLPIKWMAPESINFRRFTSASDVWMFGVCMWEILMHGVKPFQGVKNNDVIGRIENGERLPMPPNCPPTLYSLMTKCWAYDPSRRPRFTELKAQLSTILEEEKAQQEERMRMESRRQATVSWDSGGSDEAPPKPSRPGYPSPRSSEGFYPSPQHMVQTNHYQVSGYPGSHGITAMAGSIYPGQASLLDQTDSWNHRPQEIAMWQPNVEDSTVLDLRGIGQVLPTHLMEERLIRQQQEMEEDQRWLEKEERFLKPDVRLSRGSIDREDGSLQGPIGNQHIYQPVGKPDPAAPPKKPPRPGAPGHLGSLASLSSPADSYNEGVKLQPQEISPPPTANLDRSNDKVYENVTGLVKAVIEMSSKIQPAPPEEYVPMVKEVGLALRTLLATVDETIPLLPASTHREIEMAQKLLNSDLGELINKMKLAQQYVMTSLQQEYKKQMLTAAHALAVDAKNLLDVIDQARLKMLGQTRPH

[4] = test system: Fibrinogen (Alexa647-labelled); test: fibrinogen binders on compound microarrays, profiling panel, artefact control for SMM control-protein annotation, biochemical, small-molecule microarray, 635/667 nm fluorescence (AID 1131); settings: fibrinogen-A647 binding fluorescence, higher = more signal;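 note: z-score merges 667 nm fluorescence with per-spot signal-to-noise over triplicate slides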
[5] = biological target: Follistatin (Homo sapiens) (UniProt P19883); test: follistatin binders on small-molecule microarrays, primary screen, biochemical, small-molecule microarray, 635/667 nm fluorescence (AID 1132); settings: FST binding, 635 nm fluorescence, higher = more signal
Sequence of Follistatin (Homo sapiens) (P19883 whole entry, looked up): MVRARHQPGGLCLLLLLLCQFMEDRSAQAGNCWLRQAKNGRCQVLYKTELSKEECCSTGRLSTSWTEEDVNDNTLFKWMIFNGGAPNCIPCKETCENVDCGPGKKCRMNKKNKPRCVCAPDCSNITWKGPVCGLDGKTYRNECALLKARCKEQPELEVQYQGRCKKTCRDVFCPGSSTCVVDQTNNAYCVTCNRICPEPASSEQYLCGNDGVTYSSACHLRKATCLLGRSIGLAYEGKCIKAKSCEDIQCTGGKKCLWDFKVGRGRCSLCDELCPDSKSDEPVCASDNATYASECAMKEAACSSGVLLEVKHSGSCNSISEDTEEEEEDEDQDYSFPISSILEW

[6] = biological target: Fibroblast growth factor 2 (Homo sapiens) (UniProt P09038); test: FGF2 binders on small-molecule microarrays, primary screen, biochemical, small-molecule microarray, 635/667 nm fluorescence (AID 1133); settings: small-molecule microarray binding, FGF2, fluorescence 635/667; higher = more signal
Sequence of Fibroblast growth factor 2 (Homo sapiens) (P09038 whole entry, looked up): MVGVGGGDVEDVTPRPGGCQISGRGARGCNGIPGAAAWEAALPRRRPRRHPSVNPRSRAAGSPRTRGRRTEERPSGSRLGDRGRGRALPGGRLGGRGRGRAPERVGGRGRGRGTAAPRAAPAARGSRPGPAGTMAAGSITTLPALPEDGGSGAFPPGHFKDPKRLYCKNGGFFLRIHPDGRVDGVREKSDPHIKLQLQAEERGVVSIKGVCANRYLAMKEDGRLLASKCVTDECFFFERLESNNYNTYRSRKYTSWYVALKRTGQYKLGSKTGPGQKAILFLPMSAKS

[7] = mitochondrial membrane potential change in A549 cells, profiling panel, cell-based, JC-1 fluorescence, basal, 24 h, 100 nL (AID 1138); settings: higher = more signal;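 note: A549 lung adenocarcinoma cells under basal conditions with no added stimulus; test concentration not given here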
[8] = test system: Lefty1; test: Lefty1 binders on small-molecule microarrays, primary screen, biochemical, small-molecule microarray, 635/667 nm fluorescence (AID 1139); settings: small-molecule microarray binding, fluorescence 635/667; higher = more signal
[9] = test system: wheat germ agglutinin (Triticum aestivum), Alexa647-labelled; test: wheat germ agglutinin binders on compound microarrays, profiling panel, artefact control for SMM control-protein annotation, biochemical, small-molecule microarray, 635/667 nm fluorescence (AID 1140); settings: WGA-A647 binding, 635 nm fluorescence, higher = more signal;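 note: score merges 667 nm feature emission with signal to noise over triplicate slides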
[10] = biological target: Luciferin 4-monooxygenase (Photinus pyralis) (UniProt P08659); test: firefly luciferase enzyme inhibitors, primary screen, biochemical, luminescence, purified enzyme, 2006 set (AID 1141); settings: SteadyGlo luminescence, 30 min, higher = more signal, called active from +8 up or from −8 down;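 note: cell-free assay with purified firefly luciferase at 100 ng per well in PBS; test concentration not given here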
Sequence of Luciferin 4-monooxygenase (Photinus pyralis) (P08659 whole entry, looked up): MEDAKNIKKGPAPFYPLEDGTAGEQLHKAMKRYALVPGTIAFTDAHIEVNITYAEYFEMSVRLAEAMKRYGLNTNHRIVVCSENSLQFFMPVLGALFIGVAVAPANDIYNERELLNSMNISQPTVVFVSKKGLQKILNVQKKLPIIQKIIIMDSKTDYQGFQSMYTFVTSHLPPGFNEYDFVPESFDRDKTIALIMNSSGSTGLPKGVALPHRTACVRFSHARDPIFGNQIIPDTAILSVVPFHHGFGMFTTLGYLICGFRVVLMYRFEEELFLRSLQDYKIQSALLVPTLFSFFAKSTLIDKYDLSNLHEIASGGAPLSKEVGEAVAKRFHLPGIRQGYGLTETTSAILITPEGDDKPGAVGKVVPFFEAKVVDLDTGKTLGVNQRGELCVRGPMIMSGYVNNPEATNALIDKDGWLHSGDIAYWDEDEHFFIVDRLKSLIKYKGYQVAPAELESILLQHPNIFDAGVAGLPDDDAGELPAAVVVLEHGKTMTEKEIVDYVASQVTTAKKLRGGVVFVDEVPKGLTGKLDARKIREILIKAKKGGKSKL

[11] = test system: Wnt5a (protein binding on small-molecule microarray); test: Wnt5a binders on small-molecule microarray, primary screen, biophysical, 635/667 nm fluorescence (AID 1142); settings: 635 nm fluorescence, higher = more signal;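 note: fluorescence read at 667 nm with signal to noise per printed feature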
[12] = cell viability in Huh7 cells, primary screen, cytotoxicity control for HCV replication inhibitor project, CellTiter-Glo luminescence, basal, 48 h (AID 1143); settings: Huh7 HCV replicon, higher = more signal, called active from +8 up or from −8 down;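 note: Huh7 hepatoma cells carrying a hepatitis C replication reporter with no stimulus; test concentration not given here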
[13] = P. aeruginosa biofilm formation inhibitors, primary screen, PAO1 strain, BacTiter-Glo luminescence, LB-PBS (AID 1144); settings: 12 h, higher = more signal
[14] = CREB reporter modulators without forskolin, primary screen, cell-based, PC12, CRE-LacZ reporter, unstimulated (AID 1145); settings: no forskolin, luminescence, 4.5 h, higher = more signal, called active from +8 up or from −8 down
[15] = CREB reporter modulators under forskolin, primary screen, cell-based, PC12, CRE-LacZ reporter, forskolin-stimulated (AID 1146); settings: luminescence, 4.5 h, higher = more signal, called active from +8 up or from −8 down;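 note: PC12 cells with 6xCRE LacZ reporter stimulated by forskolin 10 µM; beta-galactosidase reporter signal reflecting CREB driven transcription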
[16] = biological target: Streptavidin (Streptomyces avidinii) (UniProt P22629); test: streptavidin binders on small-molecule microarray, primary screen, artefact control for SMM compound annotation, biophysical, 635/667 nm fluorescence (AID 1147); settings: streptavidin binding, higher = more signal;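 note: signal reflects streptavidin binding to arrayed compounds as a control protein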
Sequence of Streptavidin (Streptomyces avidinii) (P22629 whole entry, looked up): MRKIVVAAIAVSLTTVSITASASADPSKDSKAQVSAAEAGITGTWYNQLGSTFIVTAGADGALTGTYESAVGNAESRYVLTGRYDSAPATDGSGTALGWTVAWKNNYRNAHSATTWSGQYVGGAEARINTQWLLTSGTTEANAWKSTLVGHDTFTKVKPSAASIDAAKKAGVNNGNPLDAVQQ

[17] = small-molecule binders of probe aInhba, primary screen, biochemical, small-molecule microarray, 635/667 nm fluorescence (AID 1148); settings: higher = more signal;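 note: score merges 667nm spot fluorescence with signal-to-noise for antibody binding to printed compounds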
[18] = biological target: Torsin-1A (Homo sapiens) (UniProt O14656); test: torsin A binders from cell lysate, primary screen, small-molecule microarray, wild-type, 635/667 nm (AID 1149); settings: COS7 hTOR1A-WT lysate, 635 nm fluorescence, higher = more signal
Sequence of Torsin-1A (Homo sapiens) (O14656 whole entry, looked up): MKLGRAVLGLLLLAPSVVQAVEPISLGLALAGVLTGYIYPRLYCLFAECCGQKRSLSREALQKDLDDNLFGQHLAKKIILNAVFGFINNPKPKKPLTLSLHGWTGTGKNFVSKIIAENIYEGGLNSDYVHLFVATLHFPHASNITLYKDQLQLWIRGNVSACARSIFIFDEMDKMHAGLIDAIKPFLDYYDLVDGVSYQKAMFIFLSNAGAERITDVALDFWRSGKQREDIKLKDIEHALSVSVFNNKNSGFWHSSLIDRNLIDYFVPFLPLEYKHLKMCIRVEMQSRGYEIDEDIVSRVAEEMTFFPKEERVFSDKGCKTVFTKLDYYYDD

[19] = biological target: Torsin-1A (Homo sapiens) (UniProt O14656); test: small-molecule binders of mutant TOR1A in lysate, primary screen, cell lysate, small-molecule microarray, COS7 lysate, 635/667 nm fluorescence (AID 1150); settings: COS7 hTOR1A mutant lysate, 635 nm fluorescence, higher = more signal;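 note: score pools 667 nm emission and signal to noise measuring lysate protein binding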
[20] = test system: Sonic hedgehog protein (Shh); test: small-molecule binders of Shh protein, primary screen, biochemical, small-molecule microarray, 635/667 nm fluorescence (AID 1151); settings: small-molecule microarray binding, 635 nm fluorescence; higher = more signal;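 note: Shh protein binding to compounds spotted on small-molecule microarray slides; score combines spot fluorescence intensity with signal-to-noise across triplicate slides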

C=CCC(OC(C)=O)[C@@H]1[C@@H](N(Cc2ccc(-c3ccccc3)cc2)C(=O)c2cccc3ccccc23)c2cc(OCCCO)ccc2N1C(=O)c1ccc2ccccc2c1 (stereo not given in full)
composite z-score [1]: -0.173 | composite z-score [2]: 0.216 | composite z-score [3]: 0.529 | composite z-score [4]: 0.728 | composite z-score [5]: 0.424 | composite z-score [6]: -0.198 | z-score [7]: 0.248 | composite z-score [8]: 0.243 | composite z-score [9]: 0.104 | z-score [10]: 0.209 (inactive) | composite z-score [11]: 0.0959 | z-score [12]: -1.61 (inactive) | z-score [13]: 0.41 (inactive) | z-score [14]: -0.155 (inactive) | z-score [15]: 0.108 (inactive) | composite z-score [16]: 0.144 | composite z-score [17]: 0.0219 | composite z-score [18]: -0.0928 | composite z-score [19]: 0.0249 | composite z-score [20]: 0.156

COc1cc2c(cc1O)C(C1CC1)N(Cc1ccc([N+](=O)[O-])o1)CC2 (stereo not given)
composite z-score [1]: 0.852 | composite z-score [2]: 1.12 | composite z-score [3]: 0.325 | composite z-score [4]: 0.577 | composite z-score [5]: 0.361 | composite z-score [6]: -0.0629 | z-score [7]: -0.184 | composite z-score [8]: -0.546 | composite z-score [9]: 1.06 | z-score [10]: -0.924 (inactive) | composite z-score [11]: 0.128 | z-score [12]: -0.148 (inactive) | z-score [13]: 0.741 (inactive) | z-score [14]: 0.0924 (inactive) | z-score [15]: 0.786 (inactive) | composite z-score [16]: 1.63 | composite z-score [17]: 0.161 | composite z-score [18]: 0.322 | composite z-score [19]: 0.521 | composite z-score [20]: -0.575

CCc1cccc(NC(=O)O[C@H]2[C@H](OC(=O)Nc3ccc4c(c3)OCO4)[C@H](OC(=O)Nc3ccc4c(c3)OCO4)[C@@H](OC)O[C@@H]2CO)c1
composite z-score [1]: 2.14 | composite z-score [2]: 1.24 | composite z-score [3]: -0.164 | composite z-score [4]: 0.97 | composite z-score [5]: 0.987 | composite z-score [6]: 0.0183 | z-score [7]: -0.308 | composite z-score [8]: 0.478 | composite z-score [9]: 0.815 | z-score [10]: -10.5 (active) | composite z-score [11]: 0.322 | z-score [12]: -4.18 (inactive) | z-score [13]: -0.373 (inactive) | z-score [14]: -0.3 (inactive) | z-score [15]: -0.321 (inactive) | composite z-score [16]: 0.0602 | composite z-score [17]: 0.0497 | composite z-score [18]: 0.138 | composite z-score [19]: 0.97 | composite z-score [20]: 1.91

COCC(=C=CC[C@@H](O)c1cccc(OCCO)c1)C[C@@H](O)COCc1ccccc1
composite z-score [1]: 0.934 | composite z-score [2]: 1.09 | composite z-score [3]: 0.112 | composite z-score [4]: -0.272 | composite z-score [5]: 0.941 | composite z-score [6]: -0.237 | z-score [7]: 0.806 | composite z-score [8]: -0.058 | composite z-score [9]: 1.34 | z-score [10]: -2.33 (inactive) | composite z-score [11]: 0.515 | z-score [12]: -0.825 (inactive) | z-score [13]: 0.125 (inactive) | z-score [14]: 5.99 (inactive) | z-score [15]: -0.352 (inactive) | composite z-score [16]: 0.709 | composite z-score [17]: 0.825 | composite z-score [18]: 1.58 | composite z-score [19]: 2.28 | composite z-score [20]: 0.436

CC(C)C(=C=CC[C@@H](O)c1cccc(OCCO)c1)CCO
composite z-score [1]: 0.241 | composite z-score [2]: 0.0895 | composite z-score [3]: -0.0966 | composite z-score [4]: 0.236 | composite z-score [5]: 1.14 | composite z-score [6]: 1.61 | z-score [7]: 0.265 | composite z-score [8]: 0.524 | composite z-score [9]: 0.271 | z-score [10]: -0.852 (inactive) | composite z-score [11]: 0.263 | z-score [12]: -0.219 (inactive) | z-score [13]: -0.468 (inactive) | z-score [14]: 1.37 (inactive) | z-score [15]: -0.755 (inactive) | composite z-score [16]: -0.236 | composite z-score [17]: 0.442 | composite z-score [18]: 0.462 | composite z-score [19]: 0.0336 | composite z-score [20]: 0.567

C=CCC(OC(C)=O)[C@@H]1[C@@H](N(Cc2ccc(-c3ccccc3)cc2)C(=O)c2ccc(C)cc2)c2cc(OCCCO)ccc2N1C(=O)c1ccc2ccccc2c1 (stereo not given in full)
composite z-score [1]: -0.722 | composite z-score [2]: 0.117 | composite z-score [3]: -0.161 | composite z-score [4]: -0.283 | composite z-score [5]: 0.576 | composite z-score [6]: -0.0502 | z-score [7]: 1.68 | composite z-score [8]: 0.297 | composite z-score [9]: 0.008 | z-score [10]: -1.9 (inactive) | composite z-score [11]: 0.0548 | z-score [12]: -0.715 (inactive) | z-score [13]: 0.137 (inactive) | z-score [14]: 1.97 (inactive) | z-score [15]: 0.179 (inactive) | composite z-score [16]: 0.122 | composite z-score [17]: 0.108 | composite z-score [18]: 0.222 | composite z-score [19]: -0.0531 | composite z-score [20]: 0.587

CCN(CC)c1ccc(N2CC=CC34O[C@@H]5C=CCOC(=O)[C@@H]5[C@H]3C(=O)N(CCO)[C@@H]4C2=O)cc1 (stereo not given in full)
composite z-score [1]: -0.305 | composite z-score [2]: -0.508 | composite z-score [3]: -0.856 | composite z-score [4]: -0.602 | composite z-score [5]: -0.721 | composite z-score [6]: -1.44 | z-score [7]: 1.41 | composite z-score [8]: -1.35 | composite z-score [9]: -1.38 | z-score [10]: -1.47 (inactive) | composite z-score [11]: -0.403 | z-score [12]: -0.271 (inactive) | z-score [13]: 1.72 (inactive) | z-score [14]: -0.0656 (inactive) | z-score [15]: -0.599 (inactive) | composite z-score [16]: -1.77 | composite z-score [17]: 0.476 | composite z-score [18]: -0.0491 | composite z-score [19]: -0.669 | composite z-score [20]: -0.198

[N-]=[N+]=NCc1ccccc1[C@H]1OC(c2ccc(OCCCO)cc2)=N[C@@]1(Cc1ccccc1)C(=O)N1CCOCC1
composite z-score [1]: 1.44 | composite z-score [2]: 1.26 | composite z-score [3]: 0.46 | composite z-score [4]: 0.992 | composite z-score [5]: 0.25 | composite z-score [6]: 1.48 | z-score [7]: 0.343 | composite z-score [8]: -0.155 | composite z-score [9]: 0.723 | z-score [10]: -0.372 (inactive) | composite z-score [11]: 0.896 | z-score [12]: -3.73 (inactive) | z-score [13]: -0.78 (inactive) | z-score [14]: 2.02 (inactive) | z-score [15]: -0.227 (inactive) | composite z-score [16]: 1.08 | composite z-score [17]: 0.355 | composite z-score [18]: 1.47 | composite z-score [19]: 1.17 | composite z-score [20]: -0.346

CC(=O)NCCCC[C@@H]1NC(=O)[C@H]2C[C@@H](C(=O)NCCCCCC[N+](C)(C)C)[C@@H](c3ccc(O)cc3)N2C1=O
composite z-score [1]: 1.54 | composite z-score [2]: 1.08 | composite z-score [3]: 0.26 | composite z-score [4]: -0.0238 | composite z-score [5]: 1.26 | composite z-score [6]: 0.862 | z-score [7]: -0.431 | composite z-score [8]: 1.41 | composite z-score [9]: 0.16 | z-score [10]: 0.512 (inactive) | composite z-score [11]: -0.127 | z-score [12]: -0.385 (inactive) | z-score [13]: -1.42 (inactive) | z-score [14]: -1.35 (inactive) | z-score [15]: -0.665 (inactive) | composite z-score [16]: -0.448 | composite z-score [17]: 0.0857 | composite z-score [18]: 1.4 | composite z-score [19]: 1.75 | composite z-score [20]: 2.1
